HCV inhibitor = inhibitors of hepatitis C virus infection; Huh7.5.1 HCVcc-Cre infection, luciferase reporter, 44 h; Potency, µM (titrated, usually from 41.8 µM), for inactives: at the highest dose activity change, negative = inhibition, usual class: inhibitors; 340,000 compounds, 3.4% hits; active = well fitted inhibition curve with a large enough effect; inconclusive = small, poorly fitted or top-dose-only effect, or another doubt; inactive = no such curve, though single readings can be large or run the other way; also: potency is read from the fitted curve at half-maximal effect
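A cell-based infection assay in which seeded cells (1,000 per well) receive test compound after 4 h, are inoculated with HCVcc-Cre at approximately 0.5 moi, and are incubated 44 h before luminescence detection.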
MARV entry inh = inhibitors of Marburg virus binding or cell entry | Potency, µM (doses to about 37.8 µM), for the others: top-dose activity change, negative = inhibition, hits mostly inhibitors | 300,000 compounds, 1.8% hits | Marburg virus pseudotyped entry inhibition, cell reporter; calls by dose curve; tested in HEK293 cells; also: potency is read from the fitted curve at half-maximal effect
FMDV inh = blocks foot and mouth disease virus | FMDV antiviral cell-based qHTS | Potency, µM (titrated, usually from 57.9 µM), without a hit: top-dose activity change, negative = inhibition, usual class: inhibitors | 410,000 compounds, 1.2% hits | AID 1159524; calls by dose curve; tested in HEK293T cells; also: read-out not given here; potency is read from the fitted curve at half-maximal effect; nearly all actives have a fitted effect of over 45% in size
HCMV antiviral = inhibitors of human cytomegalovirus; activity change, negative = inhibition, % at 57.5 µM; HFF cells, HCMV-luciferase reporter, 72 h; active compounds read low; AID 1259415; 410,000 compounds, 4.5% hits; in the data active = activity change below about -60%; inconclusive = no clear call, values can overlap the other calls; inactive = above about -39%
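Screen run at 2 compound doses on HFFs infected with reporter HCMV, MOI 1 PFU/cell. Luciferase activity from cell lysates at 72 h post infection gave inhibition relative to buffer-only and Salinomycin wells.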
LASV entry inh = blocks Lassa virus binding to or entry into cells; Potency, µM (series often up to 37.9 µM), for the others: top-dose activity change, negative = inhibition, most hits filed as inhibitors; Lassa virus pseudotype entry inhibition, cell reporter; 300,000 compounds, 1.2% hits; calls by dose curve; tested in HEK293 cells; also: potency is read from the fitted curve at half-maximal effect; nearly all actives have a fitted effect of over 50% in size
An asterisk follows results filed as active; ? = inconclusive; nt = no result given; [ ] = remark or other dose. A selection: hits, their analogues and other compounds. The true share with any hit is near 7.9%. % is scaled to controls: 0 for no effect and ±100 for the full control effect.

SMILES	HCV inhibitor	MARV entry inh	FMDV inh	HCMV antiviral	LASV entry inh
Cc1ccc(Cl)cc1N1CCN(C(=O)c2ccc3c(c2)CCN3S(=O)(=O)c2ccccc2)CC1	nt	?	-10%	-4	?
COc1cc(/C=C(/C)[N+](=O)[O-])ccc1OCc1ccccc1Cl	?	6.5µM*	22µM*	nt	?
Cc1cccc(CNC(=O)C(=O)Nc2ccccc2C)c1	nt	3%[46.1 µM]	2%	-1	-7%[46.1 µM]
COc1ccccc1Nc1nc(NCCCN(C)C)nc(N)c1[N+](=O)[O-]	?	?	-25%	-28	-29%
O=C(Oc1c(CN2CCOCC2)cc(Cl)c2cccnc12)c1ccccc1	?	?	-29%	-96*	?
CN1C(C(=O)NC(C)(C)C)=CC(c2ccc3c(c2)OCO3)=NS1(=O)=O	nt	13%[46.1 µM]	-9%	-8	-7%[46.1 µM]
COc1ccccc1C(=O)NCCn1cc(SCC(=O)Nc2cc(C)on2)c2ccccc21	32µM*	-13%	-21%	-39	?
CCN(c1ccccc1)S(=O)(=O)c1ccc(Oc2ccc(C(C)=O)cc2OC)nc1	13µM*	nt	-29%	-38	nt
NC(=O)C1CCN(C(=O)c2ccccc2CCc2ccccc2)CC1	10%	?	6%	-11	9%[46.1 µM]
O=C(Oc1c(CN2CCOCC2)cc(Cl)c2cccnc12)c1ccccc1F	?	?	-16%	-85*	?
CCCCn1cnc2c([nH]c3cc(OC)ccc32)c1=O	?	-2%	54%	76	?
CC[C@H]1CN2CCC1C[C@@H]2[C@@H](O)c1ccnc2ccc(OC)cc12 (stereo partly drawn)	-15%	nt	-23%	?	nt
Cc1cc(C(=O)CS(=O)(=O)c2ccc(Cl)cc2)cc(C)c1O	11µM*	nt	10%	18	nt
COc1cccc(NC(=O)Nc2cnccn2)c1	-11%	23%[46.1 µM]	69%	-69*	-8%
O=C(NC1CCCC1)c1ccc(COc2ccccc2Br)o1	13µM*	nt	-25%	38	nt
O=c1[nH]c2ccc(NCc3ccc(-c4ccc(F)cc4)o3)cc2[nH]1	nt	0%[46.1 µM]	-33%	-6	-7%[46.1 µM]
C[C@H]1Cc2c(-c3ccccc3)nc3c(c2CO1)CN(S(=O)(=O)c1ccc2c(c1)OCCN2C)CC3	nt	-12%[14.2 µM]	nt	nt	?
CCOC(=O)C1CCCCN1C(=O)c1cnn(-c2nccc(-c3cc(C)sc3C)n2)c1C1CC1 (stereo not drawn)	nt	nt	18%	nt	nt
O=C(c1ccc(-c2ccc(Cl)cc2)o1)N1CCN(S(=O)(=O)c2cccs2)CC1	?	nt	-22%	-61*	nt
Cc1cccc(N2C(=O)N(CC(=O)C(C)(C)C)c3ccccc3S2(=O)=O)c1C	nt	nt	-27%	1	-15%[46.1 µM]
CCNc1ccc(Br)cc(C(=O)/C=C/c2c(Cl)cccc2Cl)c1=O	13µM*	?	32µM*	nt	?
N#Cc1ccccc1S(=O)(=O)N1CCC(Oc2ccc(-n3cnnn3)cc2)CC1	nt	?	?	-27	?
COc1ccccc1-c1nn2c(=O)cc(CN3CCN(C(=O)/C=C/c4ccccc4)CC3)nc2s1	nt	nt	-13%	17	?
O=C(NC(=S)NC(c1ccccc1)c1ccncc1)c1ccccc1 (stereo not drawn)	?	6.5µM*	?	-10	?
N#Cc1ccccc1NC(=O)Cn1cnc2onc(-c3cccc(F)c3)c2c1=O	nt	nt	0%	10	-15%[46.1 µM]
SMILES	HCV inhibitor	MARV entry inh	FMDV inh	HCMV antiviral	LASV entry inh
CCC(Sc1nnc(-c2ccc(F)cc2)c(-c2ccc(F)cc2)n1)C(=O)NC1CCCC1 (stereo not drawn)	nt	nt	22%	46	-46%[46.1 µM]
CC(=O)OC[C@H]1O[C@H](C#Cc2ccccc2Cl)C=C[C@@H]1OC(C)=O	nt	-1%[14.2 µM]	nt	nt	nt
COCC(C)N=C1NN=C(c2cc(C)n(Cc3ccccc3Cl)c2C)CS1 (stereo not drawn)	?	nt	-21%	-79*	nt
O=C(c1ccc(Cl)cc1)C1CCCN(Cc2ccc3nonc3c2)C1 (stereo not drawn)	22µM*	nt	4%	-25	nt
Cc1cc(Cl)cc(C)c1OCCn1ccnc1	-6%	1.3µM*	-22%	?	3.5µM*
COc1ccc(CCNC(=O)c2c(N)n(CCN3CCOCC3)c3nc4ccccc4nc23)cc1OC	?	?	nt	39	18µM*
Cc1ccc(-c2cc(NC(=O)C(C)Oc3ccccc3F)on2)cc1 (stereo not drawn)	nt	16%[46.1 µM]	-5%	35	15%[46.1 µM]
C=CCn1c(C)cc(C2=NNC(=Nc3ccc(C)cc3)SC2)c1C	1%	?	29%	-9	6%[46.1 µM]
Cc1ccccc1-c1nc(CN2CCC(C(=O)NCCN3CCOCC3)CC2)c(C)o1	-28%	?	-10%	-36	3%[46.1 µM]
CCOc1cc(C#N)c(NC(=O)c2ccc(OC)c(S(=O)(=O)N3CCN(c4ccccc4)CC3)c2)cc1OCC	nt	-27%[46.1 µM]	-9%	-9	2%[46.1 µM]
CCN(CC)CCC(=O)N1c2ccccc2Sc2ccc(C(F)(F)F)cc21	nt	nt	nt	-85*	nt
COc1ccc(N(C(=O)c2snc(C(N)=O)c2N)C(C(=O)NCc2ccccc2)c2ccc(O)cc2)cc1 (stereo not drawn)	?	-14%	-15%	26	0.73µM*
COc1ccc(N/C(N)=N/c2nc(C)cc(C)n2)c(OC)c1	?	-6%[46.1 µM]	?	-67*	-7%
CC(C)OC(=O)n1c(=S)oc2ccccc21	9%	?	nt	22	-21%
CCCCCN1C=CC(=C2C(=O)c3ccccc3C2=O)C=C1	-8%	nt	2.8µM*	-90*	nt
CCC(C)Nc1nc(N)c([N+](=O)[O-])c(Nc2ccccc2OC)n1 (stereo not drawn)	13µM*	-17%[46.1 µM]	?	?	?
Cc1nnc2n(-c3ccccc3)c(=O)c3c4c(sc3n12)COC(C(C)C)C4 (stereo not drawn)	-19%	14%	-21%	17	-3%
CCCCn1c(N)c(C(=O)OCCOC)c2nc3ccccc3nc21	7%	13%[46.1 µM]	-1%	-3	-12%
Cc1ccc(C)c(N2CCN(C(=O)c3cnc4c(-c5ccccc5)c(C)nn4c3C)CC2)c1	nt	nt	0%	4	-5%[46.1 µM]
COc1cccc(CNC(=O)C2CCC(CNc3nc(=S)[nH]c4ccccc34)CC2)c1 (stereo not drawn)	2µM*	-7%[46.1 µM]	-11%	14	nt
Cc1ccc(CNC(=O)C2CCCN(c3nn4cc(-c5ccc(C)cc5)nc4s3)C2)cc1 (stereo not drawn)	nt	nt	8%	0	?
COc1ccc(CC(=O)Nc2cccc3ccccc23)cc1OC	?	-26%	?	-85*	?
CCOc1ccc2nc(N3C(=O)CNC3=S)sc2c1	5%	?	-55%	-106*	?
COc1ccc(-c2nc(SCC(=O)NC(C)CCc3ccccc3)n[nH]2)cc1 (stereo not drawn)	nt	nt	?	-89*	?
COc1ccc(N2C(=O)/C(=C/c3cccs3)C(=O)NC2=S)cc1	-25%	16%[46.1 µM]	25µM*	-31	3%
Cc1cc(C)c(NC(=O)CSc2ccc(-c3sc(-c4ccccc4)nc3C)nn2)c(C)c1	nt	nt	-1%	1	8%[46.1 µM]
CCC1CN(C(=O)Nc2ccc(C)c(F)c2)c2ccccc2S1 (stereo not drawn)	nt	nt	27%	22	2%[46.1 µM]
COc1ccccc1C1CN(Cc2cccc3c2OCO3)Cc2ccccc2O1 (stereo not drawn)	nt	nt	4%	nt	nt
COc1ccccc1CNC(=O)CCCn1c(=O)c2ccccc2n(Cc2ccc(F)cc2)c1=O	nt	7%[46.1 µM]	-29%	?	-19%[46.1 µM]
